The text below walks through data of article PMC3315485, “Probing the Informational and Regulatory Plasticity of a Transcription Factor DNA–Binding Domain”.

Changes are numbered by the printed parent chain.

Assay in all cases: MITOMI; MITOMI, 295 K (22 C); buffer, salt and pH not stated in the material; high values mean tight binding
Holding throughout (conditions): protein: ivt; label: fluorescent; dsDNA, one strand shown

In one assay the target is T1, MarA RQR (Escherichia coli, UniProt P0ACH5 1-127, W40R).
T1 sequence: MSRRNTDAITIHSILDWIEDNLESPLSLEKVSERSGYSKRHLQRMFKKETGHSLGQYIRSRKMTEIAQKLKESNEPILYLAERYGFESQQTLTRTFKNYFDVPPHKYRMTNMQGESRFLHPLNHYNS
In a few lines:
(§1)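 Each fluorescently labelled MarA protein variant, made by in vitro transcription and translation with the RTS E. coli HY kit plus tRNA-lys-bodipy-fl, was tested by MITOMI against 64 synthesized mar binding site variants. Protein and DNA fluorescence were read on Genepix at 295K. Association constants, measured by MITOMI, are reported for each site relative to the highest-affinity site for the same protein variant.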

The target in the next assay is T2, MarA RTR (Escherichia coli, UniProt P0ACH5 1-127, W40R;Q43T).
T2 sequence: T1 sequence with Q43T
In a few lines:
as §1

A further assay has as its target T3, MarA SAR (Escherichia coli, UniProt P0ACH5 1-127, W40S;Q43A).
T3 sequence: T1 sequence with R40S, Q43A
In outline:
as §1

The next assay concerns the target T4, MarA TRR (Escherichia coli, UniProt P0ACH5 1-127, W40T;Q43R).
T4 sequence: T1 sequence with R40T, Q43R
In a few lines:
as §1

Regarding ATGTTCCGTTTTGCTAAAT, the binding signal in the assay with MarA RQR is 0.16 Ka relative to the best site of the variant; with MarA RTR it was 0.207 Ka relative to the best site of the variant; with MarA SAR, 0.254 Ka relative to the best site of the variant; in the assay with MarA TRR, 0.449 Ka relative to the best site of the variant.
